This passage reports outcome and Potency results from PubChem BioAssay (Tox21).

The structures appear in SMILES notation. Records with an inconclusive call do not appear. Where a structure was tested more than once in an assay, its records may differ in their call. Activity calls are given as the source filed them. Unless noted, the call rests on the fitted dose curve.

Experiment [1] is described as follows: qHTS assay to identify small molecule antagonists of the peroxisome proliferator-activated receptor delta (PPARd) signaling pathway - cell viability counter screen (AID 743213; active means well fitted curve in the direction sought with a large enough effect in the repeat runs; an effect the other way counts as inactive or inconclusive; further: nearly all actives have a fitted effect of over 50% in size). The settings on record: PPARd-bla HEK293H viability, CellTiter-Glo luminescence, 17 h; series mostly up to 62 µM. The gist of the method: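 In this counter screen, HEK293H cells carrying a UAS-beta-lactamase reporter are co-treated with test compounds and 300 nM L165041 (final) for 17 h at 37 C; cell viability is quantified by CellTiter-Glo luminescence.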

The nature of experiment [2]: qHTS assay to identify small molecule agonists of the farnesoid-X-receptor (FXR) signaling pathway - cell viability counter screen (AID 743218; active means well fitted curve in the direction sought with a large enough effect in the repeat runs; an effect the other way counts as inactive or inconclusive; further: nearly all actives have a fitted effect of over 45% in size). The settings on record: FXR-bla HEK293T viability, CellTiter-Glo luminescence, 16 h; series mostly up to 62.6 µM. The method in brief: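 Quantitative HTS counter screen measuring ATP-based viability via CellTiter-Glo luminescence in HEK 293T cells carrying a UAS-driven beta-lactamase reporter, after 16 h compound exposure at 37 C.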

Experiment [3] is described as follows: qHTS assay to identify small molecule antagonists of the farnesoid-X-receptor (FXR) signaling pathway - cell viability counter screen (AID 743221; active means well fitted cell-killing curve with a large enough effect in the repeat runs, not every such curve was filed as active; further: nearly all actives have a fitted effect of over 50% in size). The settings on record: FXR-bla HEK293T viability, CellTiter-Glo luminescence, 16 h; series mostly up to 62.6 µM. The gist of the method: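 FXR-UAS-bla HEK 293T cells were treated with test compounds plus chenodeoxycholic acid (50 uM final) for 16 h at 37 C. Cell viability in the same wells was then read as CellTiter-Glo luminescence after 30 min at room temperature.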

Experiment [4] has as its target Vitamin D3 receptor (Homo sapiens) (UniProt P11473). Kind of experiment: qHTS assay to identify small molecule agonists of the vitamin D receptor (VDR) signaling pathway (AID 743222). As to conditions: HEK293T VDR-UAS-bla, beta-lactamase FRET ratio, 16 h; series mostly up to 63.5 µM. The gist of the method:
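Tox21 cell reporter format: VDR-bla line, 16 h compound exposure in 5% CO2 at 37C, then fluorescence intensity after 2 h with LiveBLAzer B/G FRET substrate.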

Experiment [5] has the same target. Kind of experiment: qHTS assay to identify small molecule antagonists of the vitamin D receptor (VDR) signaling pathway (AID 743223; active means well fitted inhibition curve with a large enough effect in the signal ratio in the repeat runs, not every such curve was filed as active; the % refers to the signal ratio). The settings on record: VDR-UAS-bla HEK293T, beta-lactamase FRET ratio, 16 h; series mostly up to 61 µM. The gist of the method:
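VDR-bla cells were plated, incubated 4 h at 37C, then given compound and 1alpha,25-dihydroxyvitamin D3 (3 nM final). After 16 h at 37C, LiveBLAzer B/G FRET substrate was added for 2 h at room temperature and fluorescence read.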

Experiment [6] can be described thus: qHTS assay to identify small molecule agonists of the vitamin D receptor (VDR) signaling pathway - cell viability counter screen (AID 743224; active means well fitted curve in the direction sought with a large enough effect in the repeat runs; an effect the other way counts as inactive or inconclusive; further: nearly all actives have a fitted effect of over 50% in size). As to conditions: VDR-bla HEK293T viability, CellTiter-Glo luminescence, 16 h; series mostly up to 62.6 µM. The method in brief:
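CellTiter-Glo viability readout on VDR-bla cells, measured after 16 h of compound treatment at 37C in the same wells.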

Experiment [7] can be described thus: qHTS assay to identify small molecule antagonists of the vitamin D receptor (VDR) signaling pathway - cell viability counter screen (AID 743225; active means well fitted curve in the direction sought with a large enough effect in the repeat runs; an effect the other way counts as inactive or inconclusive; further: nearly all actives have a fitted effect of over 50% in size). The settings on record: VDR-bla HEK293T viability, CellTiter-Glo luminescence, 16 h; series mostly up to 61 µM. The method in brief: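 VDR-bla HEK 293T cells, 4 h pre-incubation at 37C, then compound plus 1-alpha,25-dihydroxyvitamin D3 (3 nM final) for 16 h. After the beta-lactamase FRET read, CellTiter-Glo was added to the same wells; luminescence after 30 min at room temperature.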

Experiment [8] can be described thus: qHTS assay to identify small molecule agonists of the NFkB signaling pathway (AID 1159509; active means well fitted curve in the direction sought with a large enough effect in the signal ratio in the repeat runs, not every such curve was filed as active; the % refers to the signal ratio). The settings on record: NFkB-bla ME-180 cells, beta-lactamase FRET ratio, 5 h; series mostly up to 61 µM. The gist of the method:
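Beta-lactamase reporter assay run in quantitative high-throughput format on an NF-kB-responsive ME-180 line, with 5 hr compound treatment and a FRET-based blue/green fluorescence readout.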

Experiment [9] in a line: qHTS assay to identify small molecule agonists of the NFkB signaling pathway - cell viability counter screen (AID 1159515). Further: nearly all actives have a fitted effect of over 55% in size. The settings on record: NFkB-bla ME-180 viability, CellTiter-Glo luminescence, 5 h; series mostly up to 61 µM. The method in brief: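 Tox21 library compounds were tested for cytotoxicity against NFkB-bla ME-180 cells during a 5 hr exposure at 37 C. CellTiter-Glo luminescence served as the viability read-out.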

Experiment [10] can be described thus: qHTS assay to identify small molecule agonists of the endoplasmic reticulum stress response signaling pathway (AID 1159516; active means well fitted activation curve with a large enough effect in the signal ratio in the repeat runs, not every such curve was filed as active; the % refers to the signal ratio). As to conditions: ESRE-bla HeLa, ER stress beta-lactamase reporter, 5 h; series mostly up to 61 µM. The method in brief: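 Fluorescence at 460 and 530 nm (405 nm excitation) reports beta-lactamase from an ER stress response element in HeLa cells treated 5 hr at 37 C.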

Experiment [11] can be described thus: qHTS assay to identify small molecule agonists of the endoplasmic reticulum stress response signaling pathway - cell viability counter screen (AID 1159517). Further: nearly all actives have a fitted effect of over 50% in size. The settings on record: ESRE-bla HeLa viability, CellTiter-Glo luminescence, 5 h; series mostly up to 61 µM. The gist of the method:
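Steps: seed 1,500 ESRE-bla HeLa cells per well; incubate overnight at 37 C, 5% CO2; add compounds in DMSO for 5 hr; run FRET substrate 2 hr RT; add CellTiter-Glo, wait 30 min, read luminescence.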

Experiment [12] in a line: qHTS assay to identify small molecule antagonists of the retinoid-related orphan receptor gamma (ROR-gamma) signaling pathway - cell viability counter screen (AID 1159520; active means well fitted curve in the direction sought with a large enough effect in the repeat runs; an effect the other way counts as inactive or inconclusive; further: nearly all actives have a fitted effect of over 50% in size). As to conditions: Tet-on RORgamma CHO cells viability, ATP luminescence, 16 h; series mostly up to 92.4 µM. The gist of the method: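 Tet-on ROR gamma CHO cells were given compounds for 2 hr, then doxycycline hyclate at 1 uM final, and incubated 16 hr at 37 C. Viability was measured as ATP content by CellTiter-Glo luminescence.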

The target in experiment [13] is Nuclear receptor ROR-gamma (Homo sapiens) (UniProt P51449). The experiment can be described thus: qHTS assay to identify small molecule antagonists of the retinoid-related orphan receptor gamma (ROR-gamma) signaling pathway (AID 1159521; active means well fitted curve in the direction sought with a large enough effect in the repeat runs; an effect the other way counts as inactive or inconclusive). As to conditions: Tet-on RORgamma CHO cells, RORE-luciferase, 16 h; series mostly up to 92.4 µM. The method in brief: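 Tet-on RORγ CHO cells carrying a ROR response element–luciferase reporter were pretreated with compounds for 2 h, then induced with 1 uM (final) doxycycline hyclate for 16 h at 37 C. Antagonism was read as decreased ONE-Glo luminescence.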

The nature of experiment [14]: qHTS assay to identify small molecule agonists of the AP-1 signaling pathway - cell viability counter screen (AID 1159525). Further: nearly all actives have a fitted effect of over 55% in size. As to conditions: ME-180 AP-1-bla cells viability, ATP luminescence, 5 h; series mostly up to 76.8 µM. The gist of the method:
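Same-well cytotoxicity counter screen of the Tox21 10K library in ME-180 cells. The readout is ATP-dependent luminescence after 5 h compound treatment. Data are normalised to DMSO and tetra n-octyl ammonium bromide controls.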

Experiment [15] can be described thus: qHTS assay to identify small molecule agonists of the AP-1 signaling pathway (AID 1159526). Further: potency means the concentration at half of the fitted maximal effect. The settings on record: ME-180 (cervical carcinoma) AP-1-bla reporter, beta-lactamase FRET ratio, 5 h; series mostly up to 76.8 µM.
Experiment [16] deals with Retinoic acid receptor RXR-alpha (Homo sapiens) (UniProt P19793). Kind of experiment: qHTS assay to identify small molecule agonists of the RXR signaling pathway (AID 1159527). Further: nearly all actives have a fitted effect of over 35% in size. Further: potency means the concentration at half of the fitted maximal effect. As to conditions: HEK293T RXRa-UAS-bla, beta-lactamase ratio, 16 h; series mostly up to 76.8 µM. The method in brief: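 GeneBLAzer RXR-alpha-UAS-bla HEK 293T cells in medium with 2% charcoal-stripped FBS, pre-incubated 5 hr at 37 C, then exposed to compounds 16 hr. Beta-lactamase reporter read by FRET substrate, 2 hr room temperature, 460/530 nm emission.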

For experiment [17], the target named is Peroxisome proliferator-activated receptor delta (Homo sapiens) (UniProt Q03181). Kind of experiment: qHTS assay to identify small molecule agonists of the peroxisome proliferator-activated receptor delta (PPARd) signaling pathway (AID 743212). The settings on record: HEK293H PPARd-UAS-bla, beta-lactamase FRET ratio, 17 h; series mostly up to 62.6 µM. The gist of the method:
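Read-out: beta-lactamase FRET fluorescence after 2 h room-temperature incubation with LiveBLAzer B/G substrate. Cells were HEK293H carrying a UAS-bla reporter for PPARd, treated at 37 C with DMSO-dissolved compounds.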

Vitamin D3 receptor (Homo sapiens), sequence (P11473 whole entry, looked up): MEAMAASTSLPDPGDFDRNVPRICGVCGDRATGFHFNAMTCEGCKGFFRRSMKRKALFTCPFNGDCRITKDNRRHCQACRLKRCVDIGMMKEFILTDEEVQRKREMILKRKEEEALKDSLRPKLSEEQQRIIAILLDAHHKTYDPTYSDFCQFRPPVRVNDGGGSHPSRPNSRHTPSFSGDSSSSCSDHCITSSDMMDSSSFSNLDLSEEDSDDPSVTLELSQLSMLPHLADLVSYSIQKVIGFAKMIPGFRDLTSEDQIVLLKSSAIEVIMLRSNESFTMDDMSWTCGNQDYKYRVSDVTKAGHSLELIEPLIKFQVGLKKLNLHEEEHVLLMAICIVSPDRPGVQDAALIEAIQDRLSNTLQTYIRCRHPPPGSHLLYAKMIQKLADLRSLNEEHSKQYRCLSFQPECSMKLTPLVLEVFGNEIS
Peroxisome proliferator-activated receptor delta (Homo sapiens), sequence (Q03181 whole entry, looked up): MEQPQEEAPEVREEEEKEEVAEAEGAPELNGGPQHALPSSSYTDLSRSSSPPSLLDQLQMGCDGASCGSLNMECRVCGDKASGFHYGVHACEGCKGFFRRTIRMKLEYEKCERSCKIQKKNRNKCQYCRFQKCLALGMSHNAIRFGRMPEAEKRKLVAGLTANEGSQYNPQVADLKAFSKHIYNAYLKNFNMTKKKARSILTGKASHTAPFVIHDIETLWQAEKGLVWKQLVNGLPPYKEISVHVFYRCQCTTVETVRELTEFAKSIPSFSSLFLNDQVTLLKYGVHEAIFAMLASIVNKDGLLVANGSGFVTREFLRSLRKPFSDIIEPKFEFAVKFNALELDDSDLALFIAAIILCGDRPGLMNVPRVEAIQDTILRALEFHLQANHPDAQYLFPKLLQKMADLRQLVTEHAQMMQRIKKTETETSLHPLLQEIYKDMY
Retinoic acid receptor RXR-alpha (Homo sapiens), sequence (P19793 whole entry, looked up): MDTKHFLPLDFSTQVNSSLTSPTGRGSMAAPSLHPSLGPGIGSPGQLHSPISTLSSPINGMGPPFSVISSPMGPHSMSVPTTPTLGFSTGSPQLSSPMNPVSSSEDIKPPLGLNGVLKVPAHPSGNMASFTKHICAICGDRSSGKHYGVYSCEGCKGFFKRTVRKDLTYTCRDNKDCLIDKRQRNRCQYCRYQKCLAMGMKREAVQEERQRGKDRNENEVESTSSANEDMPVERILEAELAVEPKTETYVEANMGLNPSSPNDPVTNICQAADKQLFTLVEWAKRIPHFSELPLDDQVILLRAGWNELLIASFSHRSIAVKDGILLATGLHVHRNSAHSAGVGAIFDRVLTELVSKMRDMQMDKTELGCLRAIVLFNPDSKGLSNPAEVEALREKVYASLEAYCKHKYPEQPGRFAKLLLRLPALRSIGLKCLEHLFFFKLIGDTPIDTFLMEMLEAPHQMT

Consider `Cn1cc[nH]c1=S`, for which the outcome in [1], in experiment [2], in experiment [3], in experiment [4], in [5] and in experiment [6] was inactive. Besides, the outcome in experiment [7], in experiment [8], in experiment [9], in experiment [10] and in experiment [11] was inactive. For the same molecule, the Potency result in experiment [12], in [13] and in [14] was “inactive” in each case. In addition, the Potency in [15] is 54.9 µM (active) and inactive.
In the case of `NS(=O)(=O)c1cc(C(=O)O)c(NCc2ccco2)cc1Cl`, the molecule was called inactive in experiment [1], in [2], in experiment [3], in experiment [4], in experiment [5] and in experiment [6]. Moreover, the molecule was called inactive in [7], in experiment [8], in experiment [9], in [10] and in experiment [11]. In addition, the Potency result in experiment [12], in [13], in experiment [14] and in [15] was “inactive” throughout.
With `CCCCCCCCCCCCCCCC(=O)O`, the molecule was classed as inactive in experiment [1], in experiment [2], in experiment [3], in [4], in experiment [5] and in experiment [6]. Moreover, the outcome in experiment [7], in experiment [8], in experiment [9], in [10] and in [11] was inactive. The Potency entry in experiment [12], in experiment [14], in [15] and in experiment [16] was “inactive” throughout.
`Nc1ccc(S(=O)(=O)Nc2nccs2)cc1`: the outcome in [17], in experiment [1], in [2], in experiment [3], in experiment [4] and in experiment [5] was inactive. The molecule was classed as inactive in experiment [6], in experiment [7], in experiment [8], in [9], in experiment [10] and in [11]. Further, the Potency entry in experiment [12], in experiment [14] and in experiment [15] was “inactive” each time. Besides, the Potency in [16] was 19.6 µM (active) and inactive.
